In the supplement of paper PMC10849652:
About 7,900 targets were measured; listed, in parts, are those with a hit and a random draw of the rest. About 0.6% of all pairs of compound and target were hits. A number with no mark means an inactive call.

What was measured:
Assay in all cases: log2 fold change, soluble protein after heating vs DMSO (PISA); higher = thermal stabilisation; K562 cells, 10 uM, 30 min; active = over 0.2 and 3.5 SD of the protein, either way, in both replicates (recomputed)
[1] = compound: CS(=O)(=O)c1ccc(-c2cnc(N)c(C(=O)Nc3ccccc3)n2)cc1
Method in brief: (§1)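 K562 cells at 2×10^6 cells/mL were treated for 30 min with 10 μM compound, and aliquots were heated for 3 min over 48°C-58°C before pooling. Extraction used PBS with 0.5% NP-40 at 4°C, and soluble protein was the supernatant after 21,000xg for 90 min, measured by TMTpro 16plex LC-MS/MS with channel sums equalised. Thermal stability values, relative to control samples and from duplicates, are log2 fold changes.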

crizotinib = compound: C[C@@H](Oc1cc(-c2cnn(C3CCNCC3)c2)cnc1N)c1c(Cl)ccc(F)c1Cl [crizotinib]
Method in brief: as §1

[2] = compound: C[C@@H]1COCCN1C2=NC(=NC(=C2)C3(CC3)S(=O)(=O)C)C4=C5C=CNC5=CC=C4
Method in brief: as §1

[3] = compound: C[C@H](C1=CC=C(C=C1)C(=O)NC2=C3C=CNC3=NC=C2)N
Method in brief: as §1

duvelisib = compound: C[C@H](Nc1ncnc2nc[nH]c12)c1cc2cccc(Cl)c2c(=O)n1-c1ccccc1 [duvelisib]
Method in brief: as §1

gandotinib = compound: Cc1cc(Nc2cc(CN3CCOCC3)c3nc(C)c(Cc4ccc(Cl)cc4F)n3n2)n[nH]1 [gandotinib]
Method in brief: as §1

tozasertib = compound: Cc1cc(Nc2cc(N3CCN(C)CC3)nc(Sc3ccc(NC(=O)C4CC4)cc3)n2)n[nH]1 [tozasertib]
Method in brief: as §1

[4] = compound: Cc1cc(SCc2sc(-c3ccc(C(F)(F)F)cc3)nc2C)ccc1OCC(=O)O
Method in brief: as §1

doramapimod = compound: Cc1ccc(-n2nc(C(C)(C)C)cc2NC(=O)Nc2ccc(OCCN3CCOCC3)c3ccccc23)cc1 [doramapimod]
Method in brief: as §1

ispinesib = compound: Cc1ccc(C(=O)N(CCCN)[C@@H](c2nc3cc(Cl)ccc3c(=O)n2Cc2ccccc2)C(C)C)cc1 [ispinesib]
Method in brief: as §1

bafetinib = compound: Cc1ccc(NC(=O)c2ccc(CN3CC[C@H](N(C)C)C3)c(C(F)(F)F)c2)cc1Nc1nccc(-c2cncnc2)n1 [bafetinib]
Method in brief: as §1

[5] = compound: Cc1cccc(CC(=O)N2CCc3c2ccc(-c2cn(C)c4ncnc(N)c24)c3F)n1
Method in brief: as §1

dasatinib = compound: Cc1nc(Nc2ncc(C(=O)Nc3c(C)cccc3Cl)s2)cc(N2CCN(CCO)CC2)n1 [dasatinib]
Method in brief: as §1

[6] = compound: Cn1cc(-c2ccc3c(c2)CCN3C(=O)Cc2cccc(C(F)(F)F)c2)c2c(N)ncnc21
Method in brief: as §1

[7] = compound: Cn1cc(-c2ccc3nnc(C(F)(F)c4ccc5ncccc5c4)n3n2)cn1
Method in brief: as §1

tipifarnib = compound: Cn1cncc1[C@@](N)(c1ccc(Cl)cc1)c1ccc2c(c1)c(-c1cccc(Cl)c1)cc(=O)n2C [tipifarnib]
Method in brief: as §1

nilotinib = compound: Cc1cn(-c2cc(NC(=O)c3ccc(C)c(Nc4nccc(-c5cccnc5)n4)c3)cc(C(F)(F)F)c2)cn1 [nilotinib]
Method in brief: as §1

[8] = compound: Cc1nc(Nc2n[nH]c3c2CN(C(=O)N[C@H](CN(C)C)c2ccccc2)C3(C)C)c2sccc2n1
Method in brief: as §1

[9] = compound: Cc1ncc(-c2ccnc(Nc3ccc(S(C)(=O)=O)cc3)n2)n1C(C)C
Method in brief: as §1

mubritinib = compound: FC(F)(F)c1ccc(/C=C/c2nc(COc3ccc(CCCCn4ccnn4)cc3)co2)cc1 [mubritinib]
Method in brief: as §1

Sequence of UniProt Q04771 (Q04771 whole entry, looked up): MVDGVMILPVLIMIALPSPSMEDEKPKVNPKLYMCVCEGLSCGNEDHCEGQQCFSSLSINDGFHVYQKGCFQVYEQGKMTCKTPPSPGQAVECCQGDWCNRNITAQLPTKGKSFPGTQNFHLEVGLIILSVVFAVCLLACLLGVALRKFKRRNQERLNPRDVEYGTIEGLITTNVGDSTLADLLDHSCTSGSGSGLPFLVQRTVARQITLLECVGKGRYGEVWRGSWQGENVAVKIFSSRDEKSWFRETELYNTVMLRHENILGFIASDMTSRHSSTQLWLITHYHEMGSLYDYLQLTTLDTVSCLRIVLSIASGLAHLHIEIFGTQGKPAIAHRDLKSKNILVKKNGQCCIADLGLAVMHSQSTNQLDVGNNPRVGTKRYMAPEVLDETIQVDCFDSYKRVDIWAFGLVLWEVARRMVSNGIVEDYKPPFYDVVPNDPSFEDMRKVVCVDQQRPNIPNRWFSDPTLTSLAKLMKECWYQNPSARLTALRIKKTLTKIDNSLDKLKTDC
Sequence of UniProt Q9BTE6 (Q9BTE6 whole entry, looked up): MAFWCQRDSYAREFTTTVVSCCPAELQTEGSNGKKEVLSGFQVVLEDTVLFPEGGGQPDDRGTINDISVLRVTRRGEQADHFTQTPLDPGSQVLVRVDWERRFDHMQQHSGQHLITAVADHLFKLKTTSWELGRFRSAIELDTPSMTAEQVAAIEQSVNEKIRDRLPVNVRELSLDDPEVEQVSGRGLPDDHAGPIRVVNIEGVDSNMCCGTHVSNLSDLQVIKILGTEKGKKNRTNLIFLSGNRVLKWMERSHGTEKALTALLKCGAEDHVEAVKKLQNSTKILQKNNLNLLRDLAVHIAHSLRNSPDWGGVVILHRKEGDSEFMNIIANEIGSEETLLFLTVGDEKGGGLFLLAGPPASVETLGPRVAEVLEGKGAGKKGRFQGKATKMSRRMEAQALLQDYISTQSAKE
Sequence of UniProt Q96BI3 (Q96BI3 whole entry, looked up): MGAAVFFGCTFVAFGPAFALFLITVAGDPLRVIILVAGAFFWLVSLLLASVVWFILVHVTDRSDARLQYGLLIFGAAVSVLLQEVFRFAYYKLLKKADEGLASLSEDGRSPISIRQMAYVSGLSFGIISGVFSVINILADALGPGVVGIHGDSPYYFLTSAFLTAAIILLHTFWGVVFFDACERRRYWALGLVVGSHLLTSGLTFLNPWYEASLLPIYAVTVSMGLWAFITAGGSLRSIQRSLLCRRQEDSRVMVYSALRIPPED
Sequence of UniProt O14727 (O14727 whole entry, looked up): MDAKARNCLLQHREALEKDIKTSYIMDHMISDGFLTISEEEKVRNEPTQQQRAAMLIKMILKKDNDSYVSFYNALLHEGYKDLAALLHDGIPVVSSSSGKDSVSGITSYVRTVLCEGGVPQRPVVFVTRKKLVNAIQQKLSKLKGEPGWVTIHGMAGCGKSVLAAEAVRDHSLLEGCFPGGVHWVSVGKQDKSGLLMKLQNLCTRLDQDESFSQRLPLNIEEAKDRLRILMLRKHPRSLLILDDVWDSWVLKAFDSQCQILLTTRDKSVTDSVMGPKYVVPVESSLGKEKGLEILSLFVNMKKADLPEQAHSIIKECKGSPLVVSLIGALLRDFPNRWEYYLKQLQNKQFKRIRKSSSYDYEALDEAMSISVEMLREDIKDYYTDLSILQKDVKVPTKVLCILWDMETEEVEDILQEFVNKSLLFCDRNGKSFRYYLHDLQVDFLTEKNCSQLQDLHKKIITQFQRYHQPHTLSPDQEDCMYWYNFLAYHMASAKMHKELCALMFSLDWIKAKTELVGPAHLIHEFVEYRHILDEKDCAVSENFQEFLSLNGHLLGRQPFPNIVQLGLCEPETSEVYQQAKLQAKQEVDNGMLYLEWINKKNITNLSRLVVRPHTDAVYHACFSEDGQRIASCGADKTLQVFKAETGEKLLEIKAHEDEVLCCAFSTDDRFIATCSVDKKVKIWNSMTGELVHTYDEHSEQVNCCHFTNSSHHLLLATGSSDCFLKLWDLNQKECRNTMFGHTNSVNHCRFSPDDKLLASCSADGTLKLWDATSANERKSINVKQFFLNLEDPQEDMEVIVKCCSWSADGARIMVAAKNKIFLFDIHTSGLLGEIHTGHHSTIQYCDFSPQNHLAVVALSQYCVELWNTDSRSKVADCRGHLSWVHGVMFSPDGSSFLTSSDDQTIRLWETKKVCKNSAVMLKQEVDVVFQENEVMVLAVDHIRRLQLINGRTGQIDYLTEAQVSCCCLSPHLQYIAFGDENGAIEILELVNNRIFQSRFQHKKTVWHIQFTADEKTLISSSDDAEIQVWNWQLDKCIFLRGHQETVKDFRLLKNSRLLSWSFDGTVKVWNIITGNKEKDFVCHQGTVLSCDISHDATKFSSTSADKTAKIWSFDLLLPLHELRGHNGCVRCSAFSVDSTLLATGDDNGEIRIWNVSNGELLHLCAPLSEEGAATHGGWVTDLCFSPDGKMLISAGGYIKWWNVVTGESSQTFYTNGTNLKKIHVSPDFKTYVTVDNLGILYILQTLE
Sequence of UniProt Q562R1 (Q562R1 whole entry, looked up): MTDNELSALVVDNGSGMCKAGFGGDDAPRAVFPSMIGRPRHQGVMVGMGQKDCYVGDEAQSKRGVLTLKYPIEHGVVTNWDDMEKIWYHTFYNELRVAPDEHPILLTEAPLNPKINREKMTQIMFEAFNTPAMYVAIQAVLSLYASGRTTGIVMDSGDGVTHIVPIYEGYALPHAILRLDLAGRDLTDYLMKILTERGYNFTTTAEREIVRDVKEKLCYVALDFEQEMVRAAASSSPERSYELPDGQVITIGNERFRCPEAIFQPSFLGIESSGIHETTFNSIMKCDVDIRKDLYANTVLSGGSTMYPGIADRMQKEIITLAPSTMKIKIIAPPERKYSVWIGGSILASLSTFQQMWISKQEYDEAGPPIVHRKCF
Sequence of UniProt P18846 (P18846 whole entry, looked up): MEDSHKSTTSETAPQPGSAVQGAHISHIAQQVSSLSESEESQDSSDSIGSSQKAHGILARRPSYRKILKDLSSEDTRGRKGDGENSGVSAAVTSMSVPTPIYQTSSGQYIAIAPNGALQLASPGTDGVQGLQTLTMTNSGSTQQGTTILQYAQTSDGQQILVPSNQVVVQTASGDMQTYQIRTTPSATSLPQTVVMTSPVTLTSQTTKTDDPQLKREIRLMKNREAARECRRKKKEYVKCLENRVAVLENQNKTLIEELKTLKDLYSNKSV
Sequence of UniProt Q7Z591 (Q7Z591 whole entry, looked up): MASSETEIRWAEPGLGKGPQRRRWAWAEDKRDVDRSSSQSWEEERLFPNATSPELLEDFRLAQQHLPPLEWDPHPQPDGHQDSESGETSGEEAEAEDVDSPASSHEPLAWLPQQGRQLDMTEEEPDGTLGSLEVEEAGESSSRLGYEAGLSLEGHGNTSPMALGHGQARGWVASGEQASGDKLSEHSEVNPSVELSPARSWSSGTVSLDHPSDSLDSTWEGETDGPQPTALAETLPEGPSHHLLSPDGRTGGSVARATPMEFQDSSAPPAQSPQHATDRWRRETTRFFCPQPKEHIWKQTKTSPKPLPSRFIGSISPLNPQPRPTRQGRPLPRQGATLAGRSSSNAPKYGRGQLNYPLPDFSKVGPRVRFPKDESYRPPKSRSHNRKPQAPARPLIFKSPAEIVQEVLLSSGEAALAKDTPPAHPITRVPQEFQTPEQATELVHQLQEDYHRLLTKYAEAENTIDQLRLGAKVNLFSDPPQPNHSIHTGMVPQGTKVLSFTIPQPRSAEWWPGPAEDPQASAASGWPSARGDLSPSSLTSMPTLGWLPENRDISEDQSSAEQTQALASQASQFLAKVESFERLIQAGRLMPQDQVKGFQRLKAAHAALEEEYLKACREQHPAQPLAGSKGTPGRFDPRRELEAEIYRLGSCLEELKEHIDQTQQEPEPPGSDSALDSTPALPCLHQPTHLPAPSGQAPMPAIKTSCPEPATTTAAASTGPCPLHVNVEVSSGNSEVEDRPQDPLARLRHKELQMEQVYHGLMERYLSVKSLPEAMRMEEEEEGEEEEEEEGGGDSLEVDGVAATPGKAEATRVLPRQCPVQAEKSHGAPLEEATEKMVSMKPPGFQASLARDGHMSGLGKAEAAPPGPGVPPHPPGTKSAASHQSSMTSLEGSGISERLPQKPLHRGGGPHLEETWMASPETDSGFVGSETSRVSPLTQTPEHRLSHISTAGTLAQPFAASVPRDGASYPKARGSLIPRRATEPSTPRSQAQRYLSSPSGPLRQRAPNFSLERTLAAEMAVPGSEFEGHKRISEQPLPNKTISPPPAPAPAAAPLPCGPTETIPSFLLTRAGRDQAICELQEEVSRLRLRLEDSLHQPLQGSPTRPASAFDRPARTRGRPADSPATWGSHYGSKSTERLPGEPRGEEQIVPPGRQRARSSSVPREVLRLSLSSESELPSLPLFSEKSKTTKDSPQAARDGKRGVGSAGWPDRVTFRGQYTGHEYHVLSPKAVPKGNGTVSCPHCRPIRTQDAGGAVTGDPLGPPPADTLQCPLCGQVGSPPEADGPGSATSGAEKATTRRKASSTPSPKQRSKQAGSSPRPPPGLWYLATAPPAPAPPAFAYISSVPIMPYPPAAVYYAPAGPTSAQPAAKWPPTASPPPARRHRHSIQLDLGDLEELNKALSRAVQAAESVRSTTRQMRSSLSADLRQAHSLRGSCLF
Sequence of UniProt Q8WV93 (Q8WV93 whole entry, looked up): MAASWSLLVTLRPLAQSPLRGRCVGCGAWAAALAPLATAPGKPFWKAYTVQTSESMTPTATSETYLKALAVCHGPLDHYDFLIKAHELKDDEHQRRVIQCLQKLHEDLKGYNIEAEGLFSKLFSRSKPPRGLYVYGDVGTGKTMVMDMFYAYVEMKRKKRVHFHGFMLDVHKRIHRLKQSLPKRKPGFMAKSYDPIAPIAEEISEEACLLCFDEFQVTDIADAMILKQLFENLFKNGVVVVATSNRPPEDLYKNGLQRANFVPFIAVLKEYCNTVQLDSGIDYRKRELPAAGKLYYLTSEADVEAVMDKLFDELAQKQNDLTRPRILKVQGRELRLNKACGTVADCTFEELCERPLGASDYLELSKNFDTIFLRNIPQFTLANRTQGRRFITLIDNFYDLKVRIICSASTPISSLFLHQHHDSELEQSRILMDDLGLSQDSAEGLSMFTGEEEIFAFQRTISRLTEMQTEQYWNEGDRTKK

Target	log2 fold change [1]	log2 fold change (crizotinib)	log2 fold change [2]	log2 fold change [3]	log2 fold change (duvelisib)	log2 fold change (gandotinib)	log2 fold change (tozasertib)	log2 fold change [4]	log2 fold change (doramapimod)	log2 fold change (ispinesib)	log2 fold change (bafetinib)	log2 fold change [5]	log2 fold change (dasatinib)	log2 fold change [6]	log2 fold change [7]	log2 fold change (tipifarnib)	log2 fold change (nilotinib)	log2 fold change [8]	log2 fold change [9]	log2 fold change (mubritinib)
ABCA3 (UniProt Q99758)	0.111	-0.361 (active)	0.174	0.073	0.035	0.036	0.005	0.014	0.031	-0.502 (active)	0.164	-0.053	-0.027	-0.022	0.019	0.058				
AP2M1 (UniProt C9JTK4)	0.105	0.048	0.158	0.08	0.147		0.057	-0.03	0.032		-0.174		0.029	-0.17			-0.02	0.212	-0.161	0.08
APAF1 (UniProt O14727)	-0.045	0.045	0.115	-0.061	0.268	0.047		0.119	0.006	-0.181		0.042	-0.121	-0.122	-0.016	-0.152	-0.058	-0.015	-0.268	-0.032
ATF7 isoform 6 (UniProt P17544)	-0.131	0.061	0.02	-0.088	-0.093		-0.032	-0.054	0.158	0.223	0.02		0.504 (active)	0.055	-0.266	0	-0.026	-0.081	-0.019	0.018
AFG1L (UniProt Q8WV93)	-0.04	-0.027	0.074	0.001	0.078		-0.147	-0.019	0.002	-0.253	-0.041		-0.023	0.077	0.109	0.19	-0.061	-0.048	0.043	0.031
BAD (UniProt Q92934)	0.171	0.076	0.076	-0.036	0.081	0.018		-0.033	0.003	0.025	-0.151	-0.046	0.092	0.077	0.076	-0.005	0.034	0.009	-0.069	-0.046
ALDH9A1 isoform 3 (UniProt P49189)	-0.002	-0.002	0.027	-0.042	0.015	0.063	-0.024	-0.002	-0.004	0.006	-0.003	0.001	0.025	0.041	0.001	-0.002	0.012	-0.019	-0.018	-0.005
APH1A (UniProt Q96BI3)	0.048	-0.151		0.021	0.035	-0.075	0.015	-0.036	0.073		0.132	-0.06	-0.039	0.036		-0.06	-0.037	-0.04	0.028	0.05
AARSD1 (UniProt Q9BTE6)		-0.036		0.033	-0.258			0.026	-0.096		0.142		-0.606	0.121		-0.19	0.029	-0.078	-0.012	0.066
ABHD11 (UniProt Q8NFV4)		0.149	0.309 (active)	0.057	0.144	0.389 (active)	-0.039	-0.003	0.028	0.029	0.011	0.175	0.073	0.024	0.025	0.174	0.003	-0.006	0.083	-0.235
AUNIP isoform 2 (UniProt Q9H7T9)	0.117			-0.007	0.157		-0.203	0.056					-0.284	-0.006		-0.844 (active)				
ARL4A (UniProt P40617)											0.145									0.078
ATF1 (UniProt P18846)	-0.004		0.017	0.073		0.067	0.113				-0.12	0.018		-0.006		0.06	0.035	-0.09	0.064	0.057
ATP6V0A1 (UniProt Q93050)											-0.078									
AP2S1 (UniProt M0QZ21)							-0.253													
ADD2 isoform 9 (UniProt P35612)	-0.067									0.04	0.021				-0.002	0.149				-0.125
AKNA (UniProt Q7Z591)	-0.015			-0.02										-0.134		0.215				
ACTBL2 (UniProt Q562R1)	-0.022		-0.005		-0.091	-0.828		-0.299		-0.307	0.113	-0.124	0.398		0.336	0.488	0.579	-0.067	-0.051	-0.267
ARHGAP25 isoform 4 (UniProt P42331)			-0.066	0.309	-0.067	-0.056	0.111	0.299			-0.035	-0.089	-0.421	-0.009			0.28	-0.276	0.078	0.266
AZI2 (UniProt Q9H6S1)	0.074						0.329			-0.019	-0.049				0.105		0.179	0.481	0.099	
ARRDC1 (UniProt Q8N5I2)	0.015		-0.097	0.205	-0.263	0.1	-0.075	-0.071		-0.082	0.014	-0.035	-0.073	0	-0.087	0.011	-0.045	0.065	0.079	-0.112
AURKA (UniProt O14965)	0.198		-0.251	0.066	-0.058	1.01 (active)		-0.013	0.051	-0.107	0.103	-0.113	0.365	0.073	-0.016	-0.054	-0.001	0.699 (active)	0.47	-0.078
BRD4 (UniProt O60885)	0.081		0.288	-0.009	0.207	-0.034	0.033	-0.044		-0.022	0.067	0.054	-0.094	0.011	-0.046	-0.09	-0.144	0.017	-0.233	0.032
ACVR1 (UniProt Q04771)	0.38		0.04	0.642 (active)	0.074	0.109	0.014	-0.061				-0.068	0.041	0.029		-0.006				-0.124
